In the OligoGym collection:

Each sequence was assayed against RPS6KA5 (assay: pooled miR-30 sensor sort-seq; sequence = guide strand). Conditions: shRNA.
Further: reference of the scale not given here.

Row | Sequence | sensor-assay potency score (higher = more potent)
1 | TTTTTATGCACACACTTTCGAC | -1.13
2 | TTCATCTCGAATGACTGGCTTA | 0.378
3 | TTCTCCTAGATATCTCAGCTTG | -0.946
4 | TACACGTCAAACTTCGGTCATG | -0.748
5 | TACAGCTGAAACAAGCTTCCTC | 0.279
6 | TCACTTTTTAATATTCTCCTAG | -0.3
7 | TTTTTCTCCATCAACAGTGAAA | -1.03
8 | TTCTTCATGATTTCCACCGCGC | 0.302
9 | TTTGTTTGGATCTACTGTGAGA | -1.04
10 | TAATTCATCTCGAATGACTGGC | 0.637
11 | TTGCTGATTATTTTGACTGCAA | 0.0107

These sequences were tested against RRP12 in the same assay as above. Conditions: shRNA.

Row | Sequence | sensor-assay potency score (higher = more potent)
12 | TTCAACTTAGCTGAGACACCAG | -0.063
13 | TGCAGCTTCATCTTCTTCCTGC | 0.0542
14 | TTGAGCTCTGCTGACAGGGTGC | -0.0342
15 | TAACTTCACAGCATCGACTGTC | 0.541
16 | TTGCTCTCTAGGTAGGGCCGGA | -0.614
17 | TTGTTGTCATCAGAGCAGCGAA | -1.32
18 | TTGTAAATCATTCTCACTGGGA | 0.0361
19 | TATGTAACTTCACAGCATCGAC | -0.864
20 | TAGATCTTAGATTCCACTGTGC | 0.564
21 | TCAACTTAGCTGAGACACCAGA | -0.378
22 | TTTCTGGTGCTTGAGCTTCTGG | -0.862
23 | TCGACTGTCAGGTCACTCCTTC | -0.238
